From PubChem
This is a sample that favours compounds with a hit; in the whole collection about 0.54% have one here.
Chronic BCR inh: inhibitors of chronic active B-cell receptor signaling; 340,000 compounds, 0.05% hits; Potency, µM (doses to about 46.1 µM), inactives show top-dose activity change, negative = inhibition, usual class: inhibitors; ABC-DLBCL IkBa-CBG/CBR reporter, luminescence ratio, 4 h; active = well fitted inhibition curve with a large enough effect in the signal ratio, with a control signal flat, not every such curve was filed as active; inconclusive = small, poorly fitted or top-dose-only effect, or effect the other way, or a change in a side signal; the % refers to the signal ratio;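 also: potency is read from the fitted curve at half-maximal effect; plate controls were basal doxycycline-induced cells for no effect and cells given 10 µM MG132 for full effect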
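TMD8 human ABC-DLBCL cells with doxycycline-inducible IκBα–green luciferase fusion and unfused red luciferase, in 0.5% FBS medium; compounds up to 46 uM, 4 h at 37C. Green/red luminescence ratio, filter-overlap corrected, fitted to concentration-response curves.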
Vif-APOBEC3G blk: Vif-A3G binding inhibition. HeLa A3G-eYFP + Vif (tagged APOBEC3G with the HIV-1 protein that degrades it), YFP fluorescence, overnight. Potency, µM (series often up to 46.1 µM), for inactives: at the highest dose activity, negative = active, actives largely listed as inhibitors. 410,000 compounds, 0.076% hits. AID 602310; also: potency is read from the fitted curve at half-maximal effect; % is scaled to controls: 0 for no effect and ±100 for the full control effect; nearly all actives have a fitted effect of over 60% in size
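Read-out is eYFP fluorescence (Ex 488/Em 500-530) from Vif-expressing HeLa A3G-eYFP cells; more signal means A3G escaped Vif-mediated degradation. Cells plated overnight, compound pinned in, incubated overnight at 37 deg C.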
MBNL1-CUG inh: blocks human MBNL1 binding to CUG repeat RNA | TR-FRET MBNL1-His/biotin-(CUG)12 binding, 665/545 ratio | 280,000 compounds, 0.036% hits | AID 2675 | Potency, µM (series often up to 57.5 µM), inactives show top-dose activity change, negative = inhibition, actives largely listed as inhibitors | Q9NR56; active = well fitted inhibition curve with a large enough effect in the signal ratio, with a control signal flat, not every such curve was filed as active; inconclusive = small, poorly fitted or top-dose-only effect, or effect the other way, or a change in a side signal; inactive = no such curve, though single readings can be large or run the other way; the % refers to the signal ratio; also: potency is read from the fitted curve at half-maximal effect; % is scaled to controls: 0 for no effect and ±100 for the full control effect
Target sequence (Q9NR56 whole entry, looked up): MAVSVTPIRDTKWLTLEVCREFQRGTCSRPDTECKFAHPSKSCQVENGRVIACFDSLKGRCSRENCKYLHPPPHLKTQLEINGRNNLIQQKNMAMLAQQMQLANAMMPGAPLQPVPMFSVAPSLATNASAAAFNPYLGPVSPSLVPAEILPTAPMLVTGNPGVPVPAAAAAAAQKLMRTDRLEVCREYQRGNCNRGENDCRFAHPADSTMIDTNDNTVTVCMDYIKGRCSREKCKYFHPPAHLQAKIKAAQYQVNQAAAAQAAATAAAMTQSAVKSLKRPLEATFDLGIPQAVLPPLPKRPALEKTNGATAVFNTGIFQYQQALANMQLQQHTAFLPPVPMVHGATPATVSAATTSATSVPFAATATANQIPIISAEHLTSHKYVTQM
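His-tagged MBNL1 binding to biotinylated (CUG)12 RNA was measured by TR-FRET using terbium anti-His antibody (0.055 ng/ul final) and streptavidin-XL665 (5 nM final). Compounds were titrated 92 nM to 58 uM; 60 min at room temperature.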
uPA surface inh: inhibitors of cell surface uPA generation | cell surface uPA generation assay, qHTS | Potency, µM (top dose mostly 38.3 µM), for inactives: top-dose activity change, negative = inhibition, hits mostly inhibitors | 330,000 compounds, 0.31% hits; active = well fitted inhibition curve with a large enough effect; inconclusive = small, poorly fitted or top-dose-only effect; inactive = no such curve, though single readings can be large or run the other way; tested in mouse RAW 264.7 cells; also: potency is read from the fitted curve at half-maximal effect; % is scaled to controls: 0 for no effect and ±100 for the full control effect; nearly all actives have a fitted effect of over 55% in size
TCR act: activators of T cell receptors; 330,000 tested, under 10 active; primary human leukocytes, anti-CD3, IL-2 HTRF, 48 h; AID 504894; Potency, µM (highest dose often 9.22 µM), inactives show at the highest dose activation of IL-2 secretion, hits mostly activators; also: % of control where 0% means no effect
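Primary human leukocytes receive a-CD3 beads and test compound and are incubated 48 hr. Secreted IL-2 is then assayed by HTRF, measuring 665nm acceptor emission after 320nm excitation of the europium donor.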
Vif-APOBEC3F blk: blocks the Vif interaction with APOBEC3F; 390,000 compounds, 0.2% hits; HeLa A3F-eYFP + Vif (tagged APOBEC3F with the HIV-1 protein that degrades it), YFP fluorescence increase; Potency, µM (top dose mostly 46.1 µM), for the others: at the top dose activity, negative = active; also: potency is read from the fitted curve at half-maximal effect; % of control where 0% means no effect; nearly all actives have a fitted effect of over 65% in size
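Fluorescence increase (Ex 488/Em 500-530) after overnight compound treatment at 37 deg C flags inhibition of Vif-driven A3F-eYFP loss in stable HeLa A3F-eYFP/Vif cells seeded overnight beforehand.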
* = called active by the depositor; ? = inconclusive; · = no result given; [ ] = another dose, or the depositor's remark. Unless noted, calls follow the shape of the dose curve; as a rule, active = well fitted curve in the direction sought with a large enough effect; inconclusive = small, poorly fitted or top-dose-only effect, or another doubt; inactive = no such curve, though single readings can be large; an effect the other way counts as inactive or inconclusive.

SMILES | Chronic BCR inh | Vif-APOBEC3G blk | MBNL1-CUG inh | uPA surface inh | TCR act | Vif-APOBEC3F blk
COc1ccc2nc(SCC(=O)NC3CCCCC3C)[nH]c2c1 (stereo not given) | -3.4% | ? | · | 8.91µM* | 0.1% | -18.8%
CN(C)c1ccc(Cn2ccc3ccccc32)cc1 | · | -1.9% | · | · | · | ·
Clc1ccccc1C1CC(c2ccccc2)=Nc2ccccc2N1 (stereo not given) | 11.9% | -22.3% | · | -11.0% | 1.8% | 20µM*
N#C/C(=C\c1ccc(-c2ccc(F)cc2F)o1)c1nc2ccccc2[nH]1 | · | 11.2µM* | · | · | · | 11.2µM*
OCCCn1c(C2CCCN2c2nc(-c3ccc(F)cc3)cs2)nc2cc(Cl)c(N3CCCCC3)cc21 (stereo not given) | · | 1.5% | · | 13.0% | -0.4% | 25.1µM*
CC(=O)Nc1ccc(S(=O)(=O)Nc2nc3ccccc3nc2Nc2ccc(N)cc2)cc1 | 22.4% | -6.8% | 17.4% | -22.3% | 6.1% | 12.6µM*
CCC[N+](C)(C)c1ccc(/C=C/c2ccnc3ccccc23)cc1 | · | 8.7% | · | · | · | ·
COc1ccc(C2=Nn3c(nnc3-c3ccc(OC)cc3)SC2)cc1 | 6.51µM* | ? | 0.8% | -14.5% | 3.8% | -0.2%
COC(=O)C1CSC(C)(C)C(=O)N1 (stereo not given) | 3.5% | 2.9% | -4.5% | -16.8% | 3.3% | -3.2%
CNc1ccc(C=C2C=CC=C2)cc1 | · | -2.6% | · | · | · | ·
CCn1c(O)c(N=NC(=O)CNC(=O)c2ccco2)c2ccccc21 | ? | -20.0% | ? | ? | 11.5%[46.1 µM] | -3.1%
CCCCn1c(N)c(N(CC(C)C)C(=O)Cc2ccc(S(=O)(=O)N3CCOCC3)s2)c(=O)[nH]c1=O | · | ? | · | 6.6% | -9.6% | 25.1µM*
CNc1c(Br)cc(C(O)C2=CCc3ccccc32)cc1Br (stereo not given) | · | 5.0% | · | · | · | ·
C[n+]1c(/C=C/c2ccc(N)cc2)sc2ccccc21 | · | 1.6% | · | · | · | ·
Cc1ccc(-c2nc(-c3cc4cccc(OCc5cccc(F)c5)c4oc3=O)no2)cc1 | · | -28.8% | · | · | · | 8.91µM*
CCOc1ccc(C(=O)COC(=O)Cc2n[nH]c(=O)c3ccccc23)cc1 | -3.7% | 8.91µM* | · | -11.1% | -2.0% | 8.5%
COc1ccccc1-n1c(CCC(=O)O)ccc1-c1ccccc1 | 2.6% | -1.3% | -4.6% | -4.1% | 1.3% | 1.6%
O=C(Oc1ccccc1/C=C\C(=O)c1cc2ccccc2o1)c1ccccc1 | -7.4% | -2.9% | 2.7% | -12.5% | -9.1%[46.1 µM] | -19.8%
CCOc1ccccc1C1CC(=O)Nc2cc(C)c(C)cc21 (stereo not given) | -15.9% | ? | -3.8% | 7.08µM* | 0.6% | 0.2%
Cc1ccc(C(=O)c2c3ccc([N+](=O)[O-])cc3[n+]([O-])n2CCC(N)=O)cc1 | 29.7% | ? | ? | 1.41µM* | 1.4% | ?
COc1ccc2c(CN(C)c3ccccc3)cc(=O)oc2c1 | 14.6µM* | -5.1% | ? | -7.4% | 8.5% | -1.6%
O=c1c2ccccc2oc2cc(C#CC3(O)CCCCC3)ccc12 | · | 4.2% | · | 4.47µM* | 4.2% | 1.9%
COc1ccc(CN2[C@@H](CC(=O)O)c3ccc(/C=C/C(=O)O)cc3S2(=O)=O)cc1 | · | 1.0% | · | · | · | ·
CCCCn1c(N)c(N(CCC(C)C)C(=O)Cc2ccc(S(=O)(=O)N3CCOCC3)s2)c(=O)[nH]c1=O | ? | 0.2% | · | 4.5% | 2.1% | 3.8%
Cc1cc2nc3c(=O)n(C4CCCCC4)c(=O)[nH]c3nc2cc1N | -0.3% | 8.91µM* | ? | -2.9% | -0.3%[46.1 µM] | 11.2µM*
CCOC(=O)C1=C(C)N=C2c3ccccc3C(=O)C2C1c1ccc(Cl)cc1 (stereo not given) | 23.6% | -13.1% | 27.3% | -2.8% | -9.1% | -8.4%
COc1ccc(-c2nnc3n2N=C(C)CS3)cc1 | 5.3% | -2.2% | -0.7% | 2.4% | -1.1% | 1.5%
O=c1[nH]/c(=C/c2ccc3c(c2)OCO3)c(=O)[nH]/c1=C\c1ccc2c(c1)OCO2 | · | 4.9% | · | · | · | ·
O=c1c2ccccc2nc2n1CCc1c-2[nH]c2ccccc12 | ? | -1.4% | · | ? | -1.9% | -9.5%
